Source: PubChem BioAssay (The Scripps Research Institute Molecular Screening Center)
PLCb3 inh = human PLC-beta3 inhibitors, primary screen, biochemical, fluorescence; Purified PLC-beta3, fluorogenic substrate; inhibition, % at 12.2 µM; actives 0.18% (n = 370,000); in the data active = inhibition above about 11%;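 also: 0% = median of compound wells on plate and 100% = full blocker control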
ADAM17 inh = ADAM17 inhibitors, primary screen, biochemical, QFRET. actives 0.83% (n = 370,000). inhibition, % at 6.95 µM. Disintegrin and metalloproteinase domain-containing protein 17 (Homo sapiens), P78536. recombinant ADAM17, EDANS/DABCYL FRET peptide cleavage;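 active = inhibition above the mean of compounds lying between control limits plus 3 SD, set per campaign, cut at about 8.5% in these data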;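 also: 0% = DMSO-only wells as the low control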
ADAM10 inh = human ADAM10 inhibitors, primary screen, biochemical, QFRET, HTS. recombinant ADAM10, EDANS/DABCYL FRET peptide cleavage, 3 h. inhibition, % at 7 µM. AID 720582, 2013. actives 0.62% (n = 370,000);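 active = inhibition above a per-campaign cutoff equal to the mean of compounds falling between control-based bounds plus 3 SD, cut at about 20% in these data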;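 also: 0% = DMSO wells while the 100% control is not disclosed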
proKLK7 act = proKLK7 zymogen activators, primary screen, biochemical, fluorescence intensity; Kallikrein-7 (Homo sapiens), P49862; purified proKLK7, EDANS-DABCYL substrate fluorescence; 100% is mature enzyme control, 0% vehicle; activation, % at 7 µM; actives 0.9% (n = 370,000); AID 652039, 2013;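 active = activation above the mean of all tested compounds plus 3 SD, computed per campaign excluding outliers beyond control limits, cut at about 13% in these data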
PLC-gamma1 inh = PLC-gamma1 enzyme inhibitors, primary screen, biochemical, fluorescence, purified enzyme. 1-phosphatidylinositol 4,5-bisphosphate phosphodiesterase gamma-1 (Homo sapiens), P19174. AID 720700, 2013. fluorogenic substrate. actives 0.84% (n = 370,000). inhibition, % at 12.2 µM; in the data active = inhibition above about 9.5%
proKLK7 act conf = proKLK7 zymogen activators, confirmation, biochemical, fluorescence intensity, triplicate; actives 68% (n = 3,200); shares compounds with proKLK7 act; AID 686949, 2013; purified proKLK7, EDANS-DABCYL substrate fluorescence; scaled: vehicle 0, mature enzyme 100; activation, % at 7 µM;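 active = activation, as change over the incubation, above the mean of all tested compounds plus 3 SD, cut at about 13% in these data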
EDANS interfere = EDANS-DABCYL substrate optical interference, artefact control for kallikrein-7 zymogen activator project, biochemical, fluorescence intensity, high throughput; activation, % at 7 µM; actives 80% (n = 3,200); shares compounds with proKLK7 act; no enzyme, 4 h; solvent 0%, active enzyme control 100%;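 active = activation above the all-compound mean plus 3 SD, ignoring values outside control-based bounds, cut at about 4.8% in these data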;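 also: value is the 4 h activation minus the activation read at time zero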
K7 EDANS ctr = counter-screen for kallikrein-7 activators: EDANS-DABCYL interference, dose response; shares compounds with proKLK7 act; EDANS-DABCYL peptide fluorescence interference, no enzyme; EC50, µM; actives 20% (n = 250);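 active = compounds that raise the fluorescence signal in this interference counterscreen, with EC50 at or below 10 µM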;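 also: intact quenched peptide substrate alone read at 355 nm excitation and 520 nm emission; signal is fluorescence gain from T0 to T4 after four hours at room temperature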
Numbers without * were called inactive; i = inactive; nt = no result given. Shown are actives, neighbours in structure and some others; about 2.9% of the full set was active somewhere.

SMILES	PLCb3 inh	ADAM17 inh	ADAM10 inh	proKLK7 act	PLC-gamma1 inh	proKLK7 act conf	EDANS interfere	others
Cc1ccc(Cl)cc1-c1cc(C(=O)NCc2ccc(C(F)(F)F)cc2)[nH]n1	-1	2	5	1	-2	nt	nt
N#CCc1nn2c(-c3ccccc3)ccnc2c1C#N	i	-371	i	15*	i	8	4.7*
CC(=O)Nc1ccc(S(=O)(=O)Nc2nc3ccccc3nc2Nc2ccccc2)cc1	-39	-4	-9	-1	-31	nt	nt
COc1ccc(-c2oc3c(c2C#CC2(O)CCCCC2)C(OC(C)=O)CCC3)cc1 (stereo not drawn)	-16	-5	-17	0	-13	nt	nt
Cc1cccc(C2Nc3ccccc3C(=O)N2CCc2ccccc2)n1 (stereo not drawn)	i	-466	i	21*	-443	6	11*
COCCNC(=S)NCCCNc1nc2cc3c(cc2cc1C#N)OCO3	-294	i	i	25*	-235	14*	19*
CNc1ccc(Cl)cc1C(N)=O	i	-492	i	17*	i	11	20*
CCCC[C@H](C(=O)N(C)c1ccccc1)[C@@H](O)c1ccc(C(C)=O)cc1	-1	1	1	1	2	nt	nt
CCCNC(=O)OC1CC2CC1[C@H]1CCCCN1C2=O (stereo partly drawn)	-1	-4	-5	45*	6	1	0
CCN(CC)S(=O)(=O)c1ccc2c3c(cccc13)C(=O)N2	i	-130	i	23*	i	15*	21*
CNc1cncc(-c2cccc(O)c2)n1	i	i	i	37*	-441	35*	36*
O=C1[C@H]2C(c3ccccc3)=NN(c3ccccc3)[C@H]2C(=O)N1c1ccccc1	-241	-58	-249	22*	-148	-364	-297
O=C1Nc2ccc(S(=O)(=O)NCCC3=CCCCC3)c3cccc1c23	i	-113	-335	18*	-435	12	19*
CCC(=O)Oc1c(C(=O)CC)cc2c(C)cc(=O)oc2c1C	-148	-9	-31	540*	-140	810*	812*
COc1cccc(C(C)(O)c2nc(-c3cc4ccccc4o3)cs2)c1 (stereo not drawn)	-8	4	10	0	-7	nt	nt
COc1cccc(CNCc2ccc(OC)c3ccccc23)c1OC	-3	-3	-6	0	5	nt	nt
CCCCN(C(=O)CC1CCCCC1)c1c(N)n(CCCC)c(=O)[nH]c1=O	-2	-1	-18	-1	-4	nt	nt
O=C(Cn1c(-c2ccccc2)noc1=O)Nc1ccc(S(=O)(=O)N2CCOCC2)cc1	2	0	7	-1	1	nt	nt
COC(CNC(=O)c1ccc2nc3ccccc3c(=O)n2c1)OC	i	-374	i	28*	i	62*	68*
CCn1nnnc1SCC(=O)N1CCc2ccccc21	6	-2	10	0	4	nt	nt
Cc1ccsc1/C=C1\Oc2cc(O)ccc2C1=O	i	-7	-22	15*	i	21*	24*
COC(=O)c1cc2c(c3c4cc(C)ccc4n(S(=O)(=O)c4ccc(OC)cc4)c13)C(=O)N(Cc1ccccc1)C2	-22	-5	-2	-4	-15	nt	nt
